# From PubChem BioAssay (NCI)
# The panel holds about 83,000 compounds, 20% with a hit somewhere; the sample as a whole holds those more often.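 Testing used 96-well plates and a 48-hour single-concentration exposure. Example: -40 means 40% of the starting cells died.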 The source made the active and inactive calls. The calls were made as follows: active = growth percent below 10; inactive = the rest.
# Experiments:
# Experiment in all cases: NCI-60 one-dose screen, 48 h (100 = growth as untreated, 0 = no growth, -100 = all killed)
# Conditions in all cases: 10 µM unless noted
# BT-549 breast = test system: BT-549 breast
# MDA-MB-435 melanoma = test system: MDA-MB-435 melanoma
# SW-620 colon = test system: SW-620 colon
# MCF7 breast = test system: MCF7 breast
# HCT-116 colon = test system: HCT-116 colon
# HCC-2998 colon = test system: HCC-2998 colon
# KM12 colon = test system: KM12 colon
SMILES,growth (BT-549 breast),growth (MDA-MB-435 melanoma),growth (SW-620 colon),growth (MCF7 breast),growth (HCT-116 colon),growth (HCC-2998 colon),growth (KM12 colon)
Cc1[nH]c(N=Nc2ccccc2)nc1N=Nc1ccccc1,37.7% (inactive),37.1% (inactive),31.7% (inactive),15.3% (inactive),11.1% (inactive),26.3% (inactive),35.1% (inactive)
C=CCn1c(SCC(=O)Nc2ccc(C(=O)/C=C/c3cc(OC)c(OC)c(OC)c3)cc2)nnc1-c1ccccc1,95.5% (inactive),50% (inactive),73.2% (inactive),13.6% (inactive),15.8% (inactive),108% (inactive),54.4% (inactive)
COc1cc(C2CC(c3ccc(Nc4nc(NCCO)nc(NCCO)n4)cc3)=NN2c2cc(Cl)cc(Cl)c2)cc(OC)c1OC (stereo not drawn),-27.2% (active),-15.9% (active),-4.18% (active),-60.9% (active),9.76% (active),24.4% (inactive),-25.6% (active)
Cc1cnc(SCc2ccc(Cl)cc2)[nH]c1=S,108% (inactive),104% (inactive),111% (inactive),95.6% (inactive),101% (inactive),108% (inactive),96.3% (inactive)
CC(=O)c1cc2c(N)c(C(=O)Nc3ccccn3)sc2nc1C,98.6% (inactive),5.72% (active),96.9% (inactive),73.2% (inactive),93.3% (inactive),84.6% (inactive),89.3% (inactive)
NCCN1CCNCC1,130% (inactive),105% (inactive),103% (inactive),96.6% (inactive),105% (inactive),94.3% (inactive),109% (inactive)
CC(=O)c1cnc(-c2ccccc2)nc1CBr,70.3% (inactive),86.4% (inactive),39.6% (inactive),52.2% (inactive),28.4% (inactive),99.8% (inactive),95.2% (inactive)
Cn1c2ccccc2c2c(OC(=O)c3ccccc3)c3c(nc21)-c1ccccc1C3,94% (inactive),104% (inactive),105% (inactive),72.7% (inactive),95.9% (inactive),106% (inactive),96.7% (inactive)
Cc1ccc(C2=N[C@H]3CCC[C@@H]3N(c3ccccc3)C(C(Cl)Cl)=N2)cc1,106% (inactive),103% (inactive),107% (inactive),87% (inactive),97.7% (inactive),110% (inactive),100% (inactive)
O=CN1N=C(c2ccc3c(c2)OCO3)CC1c1cccc(Nc2ccnc3cc(C(F)(F)F)ccc23)c1 (stereo not drawn),75% (inactive),40.6% (inactive),95.1% (inactive),68.2% (inactive),74.5% (inactive),93.6% (inactive),66.6% (inactive)
Cc1cccc(NC(=O)c2sc3nc4c(cc3c2N)CN(Cc2ccccc2)CC4)c1C,54% (inactive),-25.2% (active),24.3% (inactive),22.4% (inactive),29.2% (inactive),55.8% (inactive),25.7% (inactive)
COc1ccc(C2=NN(c3ccc(S(N)(=O)=O)cc3)C(c3ccc(Cl)cc3)C2)c(O)c1 (stereo not drawn),84.7% (inactive),47.2% (inactive),76.2% (inactive),28.2% (inactive),24.4% (inactive),60.6% (inactive),41.3% (inactive)
N#Cc1c(-c2ccc(F)cc2)nc(N/N=C/c2cccc(O)c2)nc1N1CCOCC1,93.4% (inactive),93.4% (inactive),73.7% (inactive),72.4% (inactive),71% (inactive),95.1% (inactive),86% (inactive)
CN1CCN(C(=O)[C@@]2(C)CC[C@]3(C)CC[C@]4(C)C(=CC[C@@H]5[C@@]6(C)CC[C@H](OC(=O)c7cccnc7)C(C)(C)[C@@H]6CC[C@]54C)[C@@H]3C2)CC1,73.8% (inactive),45.4% (inactive),-35.5% (active),19.1% (inactive),51.7% (inactive),97.3% (inactive),53.2% (inactive)
Nc1c(C(=O)Nc2ccccc2Cl)sc2nc3c(cc12)CN(Cc1ccccc1)CC3,93.8% (inactive),107% (inactive),94.1% (inactive),92.9% (inactive),103% (inactive),96.5% (inactive),96.1% (inactive)
CO[C@@]12C=C[C@@]34CCC(=O)N3c3ccccc3[C@@H](O1)C4C2,105% (inactive),104% (inactive),101% (inactive),97.9% (inactive),102% (inactive),106% (inactive),105% (inactive)
N#Cc1ccc(Oc2ccc3ccc(=O)oc3c2)cc1,110% (inactive),120% (inactive),96.5% (inactive),97.3% (inactive),91.5% (inactive),104% (inactive),96.2% (inactive)

SMILES,growth (BT-549 breast),growth (MDA-MB-435 melanoma),growth (SW-620 colon),growth (MCF7 breast),growth (HCT-116 colon),growth (HCC-2998 colon),growth (KM12 colon)
CCSc1ccc(C2C(Br)C(=O)N2c2cc(OC)c(OC)c(OC)c2)cc1 (stereo not drawn),13.8% (inactive),-1.6% (active),23% (inactive),13.2% (inactive),4.7% (active),31.7% (inactive),17% (inactive)
COc1cc(/C=C/C(=O)c2cccs2)ccc1OCc1ccc(Cl)nc1,91.4% (inactive),76.7% (inactive),58.2% (inactive),9.24% (active),75.1% (inactive),99.8% (inactive),28.5% (inactive)
C=C(C)[C@@H]1CC[C@]2(C(=O)OCCOCCOCC[P+](c3ccccc3)(c3ccccc3)c3ccccc3)CC[C@]3(C)[C@H](CC[C@@H]4[C@@]5(C)CC[C@H](OC(=O)C(Cl)Cl)C(C)(C)[C@@H]5CC[C@]43C)[C@@H]12,-89.4% (active),-62.5% (active),5.87% (active),1.7% (active),-84.1% (active),12.1% (inactive),-55.7% (active)
Cc1nnc(/N=C2\NC(=O)/C(=C/c3ccc(N(C)C)cc3)S2)s1,67.4% (inactive),9.37% (active),66.9% (inactive),53.4% (inactive),54.6% (inactive),85.5% (inactive),46.1% (inactive)
CC(C)(C)c1ccc2oc(=O)n(SC(Cl)(Cl)Cl)c2c1,98.2% (inactive),107% (inactive),76.5% (inactive),86.4% (inactive),103% (inactive),96.5% (inactive),95.2% (inactive)
CCCCC(=O)Nc1c(C(=O)Nc2ccccc2)sc2nc3c(cc12)C(OC(=O)CCCC)CCC3 (stereo not drawn),85.4% (inactive),108% (inactive),50.1% (inactive),82.9% (inactive),101% (inactive),101% (inactive),99.9% (inactive)
Nc1ccc(C2=NN(C(=O)c3cc(-c4ccc(Cl)cc4)nc4ccccc34)C(c3ccccc3)C2)cc1 (stereo not drawn),35.1% (inactive),-24.3% (active),22.5% (inactive),12.7% (inactive),24.7% (inactive),59.6% (inactive),24.5% (inactive)
C=C1C(=O)O[C@H]2[C@H]1CC/C(COC(=O)n1ccnc1)=C\CC[C@@]1(C)O[C@@H]21,94.8% (inactive),99.6% (inactive),71.2% (inactive),76.8% (inactive),81.6% (inactive),104% (inactive),105% (inactive)
CCOC(=O)c1cnn(-c2nc(-c3ccc(F)cc3)c(C#N)c(N3CCOCC3)n2)c1N,95.6% (inactive),99.1% (inactive),104% (inactive),89.9% (inactive),99.5% (inactive),111% (inactive),105% (inactive)
C#CCOC(=O)[C@]1(C)CCC[C@]2(C)[C@H]3C[C@H]4C(C(C)C)=C[C@]3(CC[C@H]21)[C@@H]1C(=O)CCC(=O)[C@@H]14,91.7% (inactive),97.7% (inactive),86.9% (inactive),83.2% (inactive),77.8% (inactive),102% (inactive),87% (inactive)
S=c1ssnc1-c1cc2ccccc2o1,103% (inactive),57% (inactive),71.5% (inactive),65.5% (inactive),59.5% (inactive),98.3% (inactive),81.6% (inactive)
O=C1c2ccccc2C(=O)c2c1oc1c2c(=O)[nH]c2ccc(Cl)cc21,38% (inactive),10.2% (inactive),-53% (active),0.704% (active),-12.2% (active),65.1% (inactive),0.119% (active)
COc1ccc(/C=C(/C(=O)N2CCCC2)c2cc(OC)c(OC)c(OC)c2)cc1,61.1% (inactive),-18.3% (active),22.1% (inactive),24.8% (inactive),23.8% (inactive),80.1% (inactive),31.9% (inactive)
COC(=O)c1ccc2c(c1)NC(=O)[C@@H]1CCCN21,87.2% (inactive),100% (inactive),96.8% (inactive),73.9% (inactive),93.8% (inactive),109% (inactive),101% (inactive)
c1ccc2nc(N3CCOCC3)c(N3CCCCC3)nc2c1,109% (inactive),106% (inactive),104% (inactive),93.8% (inactive),102% (inactive),103% (inactive),101% (inactive)
O=C1CCc2ccccc2N1,107% (inactive),97.6% (inactive),102% (inactive),96.6% (inactive),101% (inactive),84.8% (inactive),96.6% (inactive)
CNCc1cccc2c1OCCOCCOCCN(CCN1CCOCC1)S(=O)(=O)c1ccc(cc1)-c1cnc(N)c(n1)C(=O)N2,22.3% (inactive),47.3% (inactive),43.4% (inactive),37.8% (inactive),35.9% (inactive),48.2% (inactive),37.5% (inactive)
